Screening results (PubChem)
HCV inh – inhibitors of hepatitis C virus infection; Huh7.5.1 HCVcc-Cre infection, luciferase reporter, 44 h; Potency, µM (highest dose often 41.8 µM), inactives show top-dose activity change, negative = inhibition, hits mostly inhibitors; 340,000 compounds, 3.4% hits; AID 651820; further: potency means the concentration at half of the fitted maximal effect
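1,000 cells/well; 4 h culture; + compound; + HCVcc-Cre (~0.5 moi); 44 h; luciferase substrate, RT 15 min; read 15 sec.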
FMDV inh – antivirals against foot and mouth disease virus; FMDV antiviral cell-based qHTS; Potency, µM (doses to about 57.9 µM), for inactives: at the highest dose activity change, negative = inhibition, hits mostly inhibitors; 410,000 compounds, 1.2% hits; AID 1159524; calls by dose curve; tested in HEK293T cells; further: read-out not given here; potency means the concentration at half of the fitted maximal effect; nearly all actives have a fitted effect of over 45% in size
AmpC no deterg – AmpC beta-lactamase inhibition without detergent | Potency, µM (titrated, usually from 57.1 µM), inactives show at the top dose activity change, negative = inhibition, most hits filed as inhibitors | P00811 | AmpC nitrocefin hydrolysis, absorbance 480 nm, 0.0001% Triton | 330,000 compounds, 0.52% hits;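 further: potency means the concentration at half of the fitted maximal effect; plate controls were no compound for no effect and no enzyme for full effect; nearly all actives have a fitted effect of over 20% in size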
Target sequence (P00811 whole entry, looked up): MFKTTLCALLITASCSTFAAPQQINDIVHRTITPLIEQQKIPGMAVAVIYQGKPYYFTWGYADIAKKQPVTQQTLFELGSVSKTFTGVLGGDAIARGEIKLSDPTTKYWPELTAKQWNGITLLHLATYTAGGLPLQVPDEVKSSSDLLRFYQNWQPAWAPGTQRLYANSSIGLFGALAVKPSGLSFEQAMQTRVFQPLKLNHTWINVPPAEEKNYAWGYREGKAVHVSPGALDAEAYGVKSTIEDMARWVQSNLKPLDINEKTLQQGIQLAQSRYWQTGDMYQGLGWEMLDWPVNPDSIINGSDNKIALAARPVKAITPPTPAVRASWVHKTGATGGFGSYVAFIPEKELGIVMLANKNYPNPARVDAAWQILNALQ
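20 mM phosphate pH 7.0 + 0.01% (detergent screen) or 0.0001% Triton X-100; 5.3 nM AmpC reagent; cpd preinc 15 min RT; nitrocefin (800 uM stock) to start; A480 q20 s × 4 min; Activity was normalised to no-enzyme and no-compound control wells.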
AmpC inh detg – inhibitors of E. coli AmpC beta-lactamase with detergent; P00811; AmpC hydrolysis of nitrocefin, absorbance 480 nm, 0.01% Triton; Potency, µM (series often up to 114 µM), for inactives: at the top dose activity change, negative = inhibition, usual class: inhibitors; 370,000 compounds, 0.041% hits; AID 485294;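 further: potency means the concentration at half of the fitted maximal effect; 0% = no-compound wells and -100% = no-enzyme wells; nearly all actives have a fitted effect of over 25% in size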
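AmpC (5.3 nM in the dispensed reagent) in 20 mM phosphate pH 7.0 with 0.01% (detergent screen) or 0.0001% Triton X-100 was preincubated with compounds for 15 min at room temperature. Nitrocefin was then added from an 800 uM solution, and hydrolysis was followed at 480 nm.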
HCMV inh – blocks human cytomegalovirus replication; activity change, negative = inhibition, % at 57.5 µM; HFF cells, HCMV-luciferase reporter, 72 h; active compounds read low; 410,000 compounds, 4.5% hits; in the data active means activity change below about -60%; inconclusive means no clear call, values can overlap the other calls; inactive means above about -39%
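Human foreskin fibroblasts infected with luciferase-reporter HCMV at MOI 1 PFU/cell, compounds at two doses. Luciferase measured 72 h post infection; normalized to buffer-only basal and Salinomycin (10uM) controls.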
The depositor's hits bear a star; ? = inconclusive; . = not tested or not shown; + = active, no number; ! = a repeat was not active; [ ] = remark or other dose. In the library only some 7.3% were active in any assay of this set; here they are far more common. Unless noted, the call rests on the fitted dose curve; in most records, active means well fitted curve in the direction sought with a large enough effect; inconclusive means small, poorly fitted or top-dose-only effect, or another doubt; inactive means no such curve, though single readings can be large; an effect the other way counts as inactive or inconclusive. Unless noted, on the % scale 0 is the no-effect control and ±100 the full control effect.

SMILES	HCV inh	FMDV inh	AmpC no deterg	AmpC inh detg	HCMV inh
CCCC(C)NC(=O)CN(c1ccc2c(c1)OCCO2)S(=O)(=O)c1ccccc1 (stereo unspecified)	-4.4%	-3.8%	14.1%	2.7%	-5.2
CC(C)c1ccc2c(c1)CC[C@H]1[C@](C)(CN)CCC[C@]21C	?	?	.	.	-97.8*
Nc1ncc(-c2ccccc2)c(-c2ccc(O)cc2O)n1	?	?	-41.2%	-6.6%	-61.4*
CCn1c(C)cc(C(=O)CSc2nnc(-c3ccco3)o2)c1C	-1.3%	28.5%	-7.9%	5.9%	-9.5
CCC(=O)Nc1nc2ccc([N+](=O)[O-])cc2s1	-4.2%	-13.7%	-12.6%	-0.7%	-60.0*
CC(C)CN(CCNC(=O)c1cc(-c2ccc(Cl)s2)nc2ccccc12)CC(C)C	.	-10.3%	.	5.4%	-16.5
Cc1ccc(C)c(NC(=O)Cn2cc(C(=O)c3ccco3)c3ccccc32)c1	.	-25.2%	.	24.5%	-33.8
O=C1CCC[C@H]2[C@@H](Cc3ccccc3)[C@H](N(Cc3ccccc3)Cc3ccccc3)CC[C@]23CCCN13	.	.	.	.	-23.7
O=Cc1cc2ccccc2nc1SCc1ccc(Cl)cc1	?	-21.4%	-20.3%	?	-82.5*
CCN(CC)S(=O)(=O)c1cnccc1N1CCN(c2cccc(Cl)c2)CC1	-18.2%	39.8µM*	175.1%	-3.5%	-29.3
Cc1cc(C(=O)NCc2ccco2)sc1C	9.5%	14.7%	-14.3%	-6.5%	-11.8
CCOCc1c(C(=O)Nc2cc(OCC)c(N3CCOCC3)cc2OCC)oc2ccccc12	4.0%	?	-14.8%	8.9%	73.6
COc1ccc(N(CC(=O)Nc2ccc3c(c2)OCO3)S(=O)(=O)c2ccc(F)cc2)cc1	?	23.9%	-34.5%	5.0%	-76.0*
CC(=O)Oc1ccc(-c2ccc(C(=O)Nc3cccc(S(=O)(=O)N4CCOCC4)c3)cc2)cc1	?	?	24.5%	0.4%	-97.7*
CCOC(=O)C1(C)CCCCCN1C(=O)c1ccc(Cl)nc1 (stereo unspecified)	.	0.0%	.	.	3.2
Cc1nc(C)c(-c2ccc(SCc3ccc(Cl)cc3)nn2)s1	?	-8.5%	100.6%	1.7%	-26.6
CCOc1ccc(S(=O)(=O)Nc2cccc(OC)c2)cc1	10µM*	43.7%	-10.5%	-2.9%	?
CCOC(=O)C1=CCN(S(=O)(=O)c2ccc(Br)cc2)C1c1ccc(C)cc1 (stereo unspecified)	.	-33.3%	.	.	-23.3
O=C(c1ccc2nc(-c3ccco3)c(-c3ccco3)nc2c1)N1CCN(c2ccccc2)CC1	?	?	95.5%	?	-107.7*
COc1cc(OC)c(NC(=O)N2CCc3cc(OC)c(OC)cc3C2CC(=O)O)cc1Cl (stereo unspecified)	.	-21.7%	.	18.3%	-22.5
O=C(CSc1nc2c([nH]c3ccccc32)c(=O)n1-c1ccc(F)cc1)NCc1ccco1	?	?	22.4µM*	7.0%	-14.8
O=C(CCc1ccc(S(=O)(=O)NC2CCCCC2)cc1)Nc1ccccc1	6.7%	14.6%	-36.7%	-8.2%	-68.9*
CCOC(=O)C1CCCN(S(=O)(=O)c2cc(C(=O)OC)n(C)c2)C1 (stereo unspecified)	6.31µM*	?	-4.6%	?	-60.1*
C/C=C/C(=O)OCC(=O)Nc1ccc(SC(F)F)cc1	15.5%	9.2%	-51.0%	-3.3%	-76.2*
C=CCC[C@@H](Cc1ccc(F)cc1)C(=O)O[C@H](CNC(=O)[C@@H](CC=C)CC(=O)N[C@H](CO)Cc1ccccc1)c1ccccc1	34.0%	-23.4%	25.1%	.	7.3
SMILES	HCV inh	FMDV inh	AmpC no deterg	AmpC inh detg	HCMV inh
COc1ccccc1NC(=S)NCC1CCCCC1	?	57.3%	-2.6%	-7.8%	-66.3*
COc1ccc(/C(C)=N/NC(=S)NCCc2ccccc2)cc1	-11.8%	-17.9%	-32.6%	0.4%	-114.1*
Cc1ccc(C)c(OCC(=O)Nc2nc3ccc([N+](=O)[O-])cc3s2)c1C	11.2µM*	0.0%	-26.8%	-1.7%	-65.5*
CCOc1ccc(-c2cc3nc(C4CCN(C(=O)OC(C)(C)C)CC4)c(C(=O)Nc4cccc(Cl)c4C)cn3n2)cc1	.	-27.8%	.	-6.1%	4.9
CCCN(CCC)CCNC(=O)c1cc2c(-c3ccc(Cl)cc3)nn(C)c2s1	8.91µM*	?	-15.6%	-1.2%	?
Cc1cccc(CCNC(=O)c2cc3ccccn3n2)c1	.	38.9%	.	-0.1%	64.6
CCOC(=O)c1cc(-c2ccccc2)n(-c2cccc(C(=O)Nc3ccc(OC)cc3)c2)c1C	.	0.0%	.	2.6%	+
CCOC(=O)N1CCN(c2c(NC3CCN(Cc4ccccc4)CC3)c(=O)c2=O)CC1	-13.7%	-10.0%	-1.4%	-10.4%	-64.2*
Cc1cc(C)c2c(c1)/C(=C/C(=O)c1ccc(Br)s1)C(=O)N2	11.2µM*	?	-31.9%	-13.3%	-103.2*
CN(CC(=O)Nc1ccccc1Br)C(=O)c1cc([N+](=O)[O-])ccc1N1CCOCC1	-27.6%	-10.9%	-2.8%	-3.7%	-22.6
O=C(c1ccc2c(=O)n(C3CCCC3)c(=S)[nH]c2c1)N1CCCCCC1	?	?	-31.7%	-5.6%	?
CC1(c2ccc(OC(F)F)cc2)NC(=O)N(CC(=O)Nc2ccc(Cl)cc2F)C1=O (stereo unspecified)	?	-6.7%	4.1%	?	39.4
O=C(Nc1cccc(NC(=O)c2ccccc2Cl)c1)c1cccc(Br)c1	.	-3.8%	.	12.6%	73.8
CCC1(C2CCN(Cc3cc4ccccc4o3)CC2)NC(=O)N(CC2COc3ccccc3O2)C1=O (stereo unspecified)	.	-24.9%	.	.	.
CNC(=O)c1cc(Nc2nnc(-c3ccc(O)cc3)c3ccccc23)ccc1OC	?	-5.4%	-34.0%	5.7%	-31.0
CCN(CC)CCNC(=O)c1cc2c(-c3cccc(OC)c3)nn(C)c2s1	12.6µM*	0.3%	46.9%	-8.1%	-78.4*!
COc1ccc(-c2cn3ccccc3n2)cc1	5.4%	-23.4%	-5.8%	2.0%	21.7
CCC(C)NC(=O)Nc1ccc(F)c(Cl)c1 (stereo unspecified)	-23.0%	44.2%	-10.4%	-0.4%	-61.8*
Cc1noc(C)c1CSCC(=O)Nc1nc2c(F)cc(F)cc2s1	23.1%	-5.8%	?	-2.0%	0.0
Cc1cc(O)c2c(c1)C(=O)C13C(=C2O)C(=O)[C@H]2[C@@H](O)[C@@H]1[C@H]1[C@H](O)[C@@H]3C(=O)C3=C(O)c4c(O)cc(C)cc4C(=O)C312 (stereo partly specified)	10µM*	-2.8%	-25.7%	3.1%	.
CCOc1ccccc1NC(=O)COc1coc(CN2CCc3ccccc32)cc1=O	7.94µM*	-2.4%	62.2%	-13.8%	5.4
